Source: PubChem (National Center for Advancing Translational Sciences (NCATS))
Hits are enriched below; roughly 0.39% of the tested compounds scored in any of these assays.
A-T KAP1 phos = candidate therapy for ataxia-telangiectasia; F2112 A-T fibroblasts, KAP-1 phosphorylation AlphaLISA; neocarzinostatin DNA damage 30 min before lysis; Potency, µM (series often up to 57.5 µM), inactives show at the top dose activation, most hits filed as activators; actives 0.19% (n = 320,000); further: potency means the concentration at half of the fitted maximal effect; % of control where 0% means no effect; nearly all actives have a fitted effect of over 45% in size
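hTERT-immortalized A-T patient fibroblasts (F2112), 500 cells/well in OPTI-MEM, 1% FBS, got compounds for 60 min, then NCS for 30 min at 37C. Lysates were then assayed for phospho-KAP-1 by AlphaLISA (anti-pKAP1 donor, anti-KAP1 acceptor beads), 6 hr at 25C.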
Anesthetic bind = binds horse apoferritin like a general anesthetic | P02791 | apoferritin/1-aminoanthracene competitive binding, fluorescence | Potency, µM (top dose mostly 77.5 µM), for the others: top-dose activity change, negative = displacement, most hits filed as inhibitors | actives 0.074% (n = 350,000) | AID 485281; further: potency means the concentration at half of the fitted maximal effect; on the % scale 0 is the no-effect control and ±100 the full control effect; nearly all actives have a fitted effect of over 20% in size
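Probe: 1-aminoanthracene (50% saturated, PBS). Protein: horse-spleen apoferritin, 10 uM. Incubation: 10 min, room temperature. Detection: 380 nm excitation, 535 nm emission. Analysis: normalized response, four-parameter Hill.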
TRPV1 ag = activates the human vanilloid receptor TRPV1; Q8NER1; TRPV1-expressing cells, Fluo-8 calcium influx, agonist mode; activation, % at 8.33 µM; actives 0.19% (n = 320,000); AID 540275; in the data active means activation above about 80%; inconclusive means between about 30% and that limit; further: 0% is about no effect
Target sequence (Q8NER1 whole entry, looked up): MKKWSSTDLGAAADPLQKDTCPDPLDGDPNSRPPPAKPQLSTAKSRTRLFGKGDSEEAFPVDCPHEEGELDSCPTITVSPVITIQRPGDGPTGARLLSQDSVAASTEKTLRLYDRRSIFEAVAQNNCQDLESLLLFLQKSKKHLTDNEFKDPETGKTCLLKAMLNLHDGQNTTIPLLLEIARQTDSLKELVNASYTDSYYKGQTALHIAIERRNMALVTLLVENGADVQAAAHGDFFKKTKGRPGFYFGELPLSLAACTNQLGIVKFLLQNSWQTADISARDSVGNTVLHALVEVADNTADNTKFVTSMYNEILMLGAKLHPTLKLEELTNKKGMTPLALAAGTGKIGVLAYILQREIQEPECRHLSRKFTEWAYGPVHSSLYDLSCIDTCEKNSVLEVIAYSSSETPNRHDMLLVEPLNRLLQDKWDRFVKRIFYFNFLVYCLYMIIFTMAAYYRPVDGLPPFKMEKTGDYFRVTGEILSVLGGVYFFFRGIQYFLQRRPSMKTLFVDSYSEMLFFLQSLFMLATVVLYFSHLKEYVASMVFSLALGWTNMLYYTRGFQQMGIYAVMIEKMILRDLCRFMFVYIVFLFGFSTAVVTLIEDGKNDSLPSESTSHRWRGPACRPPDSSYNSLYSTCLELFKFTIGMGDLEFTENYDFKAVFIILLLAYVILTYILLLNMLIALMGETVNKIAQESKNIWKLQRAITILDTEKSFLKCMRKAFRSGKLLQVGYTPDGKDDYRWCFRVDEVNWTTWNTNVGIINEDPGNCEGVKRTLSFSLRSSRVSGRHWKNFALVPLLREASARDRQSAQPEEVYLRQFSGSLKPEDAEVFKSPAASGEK
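Fluo-8 calcium influx in TRPV1-expressing cells, kinetic read (ex 480/em 520 nm). Compound added and read 3 min for agonist activity, followed by capsaicin at EC20 final and 2 min further read for enhancement.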
CBFb-RUNX1 inh = blocks binding between human CBF-beta and RUNX1; Potency, µM (top dose mostly 59.8 µM), for inactives: at the top dose activity, negative = inhibition, actives largely listed as inhibitors; Q01196+Q13951; AlphaScreen CBFb-His/RUNX1-biotin binding, biochemical; 230,000 tested, under 10 active; further: % of control where 0% means no effect
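AlphaScreen binding: CBFb-His and RUNX1-biotin (30 nM each) preincubated 20 min, compound added for 15 min, then nickel and streptavidin beads for 90 min, all at room temperature. Disruption of the interaction by any mechanism counts as activity.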
TRPV1 potentiator = enhances activation of the human vanilloid receptor TRPV1. Q8NER1. TRPV1-expressing cells, Fluo-8 calcium influx, capsaicin EC20 potentiation. potentiation, % at 8.33 µM. actives 0.02% (n = 320,000); in the data active means potentiation above about 80%; inconclusive means between about 30% and that limit; further: 0% is about no effect
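Fluo-8 calcium influx in TRPV1-expressing cells, kinetic read (ex 480/em 520 nm). Compound added and read 3 min for agonist activity, followed by capsaicin at EC20 final and 2 min further read for enhancement.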
* = called active by the depositor; [ ] = dose if it differs, or a comment. Unless noted, the call rests on the fitted dose curve; in most records, active means well fitted curve in the direction sought with a large enough effect; inconclusive means small, poorly fitted or top-dose-only effect, or another doubt; inactive means no such curve, though single readings can be large; an effect the other way counts as inactive or inconclusive.

What do the screens show for `O=C(COC(=O)C(O)c1ccccc1)NC12CC3CC(CC(C3)C1)C2` (stereo not drawn)?
A-T KAP1 phos: 0%; Anesthetic bind: 11µM*; TRPV1 ag: 9; CBFb-RUNX1 inh: -2%; TRPV1 potentiator: -13

Results for CN(c1ccccc1)S(=O)(=O)c1cccc(NC(=O)Cn2cnc3ccccc3c2=O)c1 ?
A-T KAP1 phos: -1%; Anesthetic bind: inconclusive; TRPV1 ag: -8; CBFb-RUNX1 inh: -2%; TRPV1 potentiator: 82*

How did CCCCNc1c(-c2cccc(-c3ccc(OC)cc3)c2)nc2ccc(C)cn12 do in these assays?
A-T KAP1 phos: 35µM*; TRPV1 ag: inconclusive; TRPV1 potentiator: 0

How did Cc1ccc(C(=O)NCCc2ccccc2)cc1 do in these assays?
A-T KAP1 phos: 1%; Anesthetic bind: -11%; TRPV1 ag: 84*; TRPV1 potentiator: -12

What do the screens show for `O=C(NCCSCc1ccccc1)c1ccc(F)cc1`?
A-T KAP1 phos: 2%; Anesthetic bind: -17%; TRPV1 ag: 81*; CBFb-RUNX1 inh: -13%; TRPV1 potentiator: -21

What do the screens show for `C=C(C)n1c(=O)n(Cc2ccc(C)cc2)c2ccccc21`?
A-T KAP1 phos: 0%; Anesthetic bind: -10%; TRPV1 ag: 9; TRPV1 potentiator: 12

How did CCSC(=O)NC12CC3CC(CC(C3)C1)C2 do in these assays?
Anesthetic bind: 8.9µM*; TRPV1 ag: 20; CBFb-RUNX1 inh: 6%; TRPV1 potentiator: -22

How did CCCCCCCCCCCCCCOS(=O)(=O)O do in these assays?
Anesthetic bind: -23%; CBFb-RUNX1 inh: 11%

What do the screens show for `COc1ccc(-c2nc3c(c4c2C[C@H](c2ccccc2)OC4)CN(S(=O)(=O)c2ccc(C#N)cc2)CC3)c(C)c1`?
CBFb-RUNX1 inh: -4%[13.1 µM]

What do the screens show for `CN1C(=O)CSc2ccc(NC(=O)NCCC3=CCCCC3)cc21`?
Anesthetic bind: 22µM*; TRPV1 ag: inconclusive; CBFb-RUNX1 inh: 1%; TRPV1 potentiator: -12

What do the screens show for `O[C@@H]1COC2[C@@H](O)CO[C@@H]21` (stereo partly drawn)?
Anesthetic bind: 5%; CBFb-RUNX1 inh: 15%

How did Oc1ccc(Br)cc1C1C=C(c2ccc3c(c2)OCO3)NC(c2ccc(F)c(Br)c2)N1 (stereo not drawn) do in these assays?
TRPV1 ag: 11; TRPV1 potentiator: 15

How did CCC(=O)NC(c1ccc(OC)cc1)c1cc(Cl)c2cccnc2c1O (stereo not drawn) do in these assays?
A-T KAP1 phos: -1%; Anesthetic bind: -5%; TRPV1 ag: 84*; CBFb-RUNX1 inh: 0%; TRPV1 potentiator: 9

How did O=C(NCc1cccnc1)c1ccc(-c2ccc(Cl)cc2)o1 do in these assays?
A-T KAP1 phos: 1%[11.5 µM]; Anesthetic bind: -5%; TRPV1 ag: 86*; CBFb-RUNX1 inh: 6%; TRPV1 potentiator: -17

How did COC(=O)C1=CN(Cc2ccc(OC)cc2)C=C(C(=O)OC)C1c1cc(OC)c(OC)c(OC)c1 do in these assays?
A-T KAP1 phos: inconclusive; Anesthetic bind: 95%; TRPV1 ag: 3; TRPV1 potentiator: 1

What do the screens show for `Cc1cccc(OCC(=O)OCc2cc(=O)n3nc(C4CCCCC4)sc3n2)c1`?
Anesthetic bind: 16µM*
